What all share (assay): NCI-60 one-dose screen, 48 h (100 = growth as untreated, 0 = no growth, -100 = all killed)
One experiment concerns T-47D breast. The following applies: 10 µM.
Another experiment has as its system BT-549 breast. The following applies: 10 µM.
A further experiment relates to MDA-MB-435 melanoma. The following applies: 10 µM.
A further experiment deals with SW-620 colon. Conditions: 10 µM.
Another experiment deals with MCF7 breast.
A further experiment concerns HCT-116 colon. The following applies: 10 µM.
For a further experiment, the system named is HCC-2998 colon. Conditions: 10 µM.
In a further experiment the test system is KM12 colon. Conditions: 10 µM.

Values joined by “and” are separate entries in the source; they are usually repeats but may differ in a detail not shown here. Identical values can stand only once. The panel holds about 83,000 compounds, 20% with a hit somewhere; the sample as a whole holds those more often.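 Growth was measured after 48 h exposure to one concentration of compound in 96-well plates. Values under 10 count as active.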 Unmarked numbers belong to inactive results. Active and inactive are the calls of the source.

Take `Cc1cc(Cl)ccc1NC(=O)/C(Cl)=C1/Sc2ccccc2NC1=O`: the growth was 50.3% in the experiment with T-47D breast; 115% in the experiment on BT-549 breast; 99.7% with MDA-MB-435 melanoma; 113% with SW-620 colon; 70.8% in the experiment with MCF7 breast (10 µM); 76.7% in the experiment on HCT-116 colon. For the same compound, the growth in the experiment with HCC-2998 colon was 119%; in the experiment with KM12 colon it was 96.4%.
For the compound `Cc1cc(O)c2c(c1O)C(=O)C13C(=C2O)C(=O)C2C(O)C1C1C(O)C3C(=O)C3=C(O)c4c(O)cc(C)c(O)c4C(=O)C321` (configuration not stated), the growth in the experiment with T-47D breast is -1.74% (active); with BT-549 breast, -53.3% (active); in the experiment with MDA-MB-435 melanoma it was -14.7% (active); with SW-620 colon it was 8.3% (active); in the experiment on MCF7 breast (10 µM), 4.59% (active); in the experiment on HCT-116 colon, 2.8% (active). Besides, the growth with HCC-2998 colon is -43.6% (active); in the experiment on KM12 colon, -53.3% (active).
As for `CC1CCC2(C(=O)O)CCC3(C)C(=CCC4C5(C)CC(O)C(O)C(C)(CO)C5C(O)CC43C)C2C1C` (configuration not stated), the growth in the experiment on T-47D breast was 97%; in the experiment with BT-549 breast it was 114%; in the experiment with MDA-MB-435 melanoma it was 110%; with SW-620 colon, 107%; with MCF7 breast (10 µM), 96.9%; with HCT-116 colon, 103%. In addition, the growth in the experiment on KM12 colon is 104%.
Turning to `CN(CC(=O)O)c1ccc(/C=C/c2ccnc3ccccc23)cc1`, the growth in the experiment with T-47D breast was 55.4%; in the experiment on BT-549 breast, 65.3%; in the experiment on MDA-MB-435 melanoma, 38.1%; with SW-620 colon it was 84.3%; with HCT-116 colon it was 89.4%; in the experiment with HCC-2998 colon it was 91.9%. Further, the growth in the experiment on KM12 colon was 85.2%.
As to `COc1ccc(N)c2c1C(=O)c1ccccc1C2=O`, the growth in the experiment with T-47D breast is 81.9%; in the experiment on MDA-MB-435 melanoma, 108%; in the experiment with SW-620 colon, 106%; in the experiment with HCT-116 colon it was 102%; with HCC-2998 colon, 105%; in the experiment with KM12 colon it was 102%.
With `O=C1C=CC(=O)N1c1ccc(N2C(=O)C=CC2=O)cc1`, the growth is 95.9% with T-47D breast; 89.6% in the experiment with BT-549 breast; 107% with MDA-MB-435 melanoma; 112% in the experiment with SW-620 colon; 98.3% with HCT-116 colon; 115% in the experiment on HCC-2998 colon. The growth with KM12 colon is 113%.
`CCC(C)(c1ccc(O)c(C)c1)c1ccc(O)c(C)c1`: the growth in the experiment on T-47D breast was -5.53% (active); in the experiment on BT-549 breast, 192%; in the experiment with MDA-MB-435 melanoma, 78.8%; with SW-620 colon, 111%; in the experiment on HCT-116 colon, 94%; with HCC-2998 colon it was 107%. The growth in the experiment with KM12 colon was 94.6%.
For `O=C(CNS(=O)(=O)Cc1ccccc1)NNc1ccccc1`, the growth is 56.6% in the experiment on T-47D breast; 82.9% in the experiment on BT-549 breast; 21.9% with MDA-MB-435 melanoma; 55.6% with HCT-116 colon; 70.5% in the experiment on HCC-2998 colon; 15% in the experiment on KM12 colon.
As to `COc1ccc(C(C#N)=C2C=CC(=NO)C=C2)cc1`, the growth in the experiment with T-47D breast is 1.56% (active); in the experiment on BT-549 breast, 106%; with MDA-MB-435 melanoma, 23.2%; with SW-620 colon, 12.1%; in the experiment with HCT-116 colon, -37.2% (active); in the experiment on HCC-2998 colon, 105%. Moreover, the growth with KM12 colon was -24.7% (active).
Consider `O=C(NC(=S)Nc1ccccn1)c1ccccc1`, for which the growth was 59.1% with T-47D breast; 77.1% in the experiment with BT-549 breast; 105% with MDA-MB-435 melanoma; 96.1% in the experiment on SW-620 colon; 87.9% in the experiment on HCT-116 colon; 97% in the experiment with KM12 colon.
For the compound `O=c1[nH]cc(/C=N\Nc2ccccc2)c(=O)[nH]1`, the growth is 42.4% in the experiment on T-47D breast; 82.5% with BT-549 breast; 42.5% with MDA-MB-435 melanoma; 46.6% with SW-620 colon; 57% with HCT-116 colon; 76.9% in the experiment with HCC-2998 colon. Also, the growth in the experiment with KM12 colon was 37.9%.
For the compound `O=C1c2cccc3cc([N+](=O)[O-])cc(c23)C(=O)N1CCN1CCCC1`, the growth with T-47D breast was -6.31% (active); with BT-549 breast it was 3.71% (active); in the experiment on MDA-MB-435 melanoma, 16.2%; in the experiment with SW-620 colon, -4.97% (active); in the experiment with HCT-116 colon it was -37.6% (active); in the experiment on HCC-2998 colon, -69.6% (active). Moreover, the growth in the experiment with KM12 colon is 1.61% (active).
For `N#C/C(=C/N1C(=O)/C(=C/c2ccc([N+](=O)[O-])cc2)SC1=S)c1nc2ccccc2s1`, the growth in the experiment with T-47D breast is 53.6%; in the experiment with BT-549 breast, 84%; with MDA-MB-435 melanoma, 99%; in the experiment on SW-620 colon it was 87.8%; in the experiment on HCT-116 colon, 85.9%; with HCC-2998 colon, 92.6%. Further, in the experiment with KM12 colon, the growth is 89.7%.
On to `O=S(=O)(c1cc(Cl)ccc1O)c1cc(Cl)ccc1O`, for which the growth is 67% in the experiment with T-47D breast; 93.4% in the experiment on MDA-MB-435 melanoma; 86.3% in the experiment with SW-620 colon; 77.1% in the experiment on HCT-116 colon; 99.5% in the experiment with HCC-2998 colon; 98.1% in the experiment with KM12 colon.
With `O=C(O)c1ccccc1.[Ag]`, the growth was 72.6% in the experiment with T-47D breast; 99.4% with BT-549 breast; 88.5% with MDA-MB-435 melanoma; 96.8% in the experiment with HCT-116 colon; 109% with HCC-2998 colon; 89.3% in the experiment with KM12 colon.
For `N#CC(=S)Nc1cccc(Cl)c1`, the growth in the experiment with MCF7 breast (100 µM) is 0.126% (active) and -100% (active).
On to `Cc1c(-c2ccccc2)[nH]c2ccccc12`, for which the growth in the experiment with T-47D breast is 92.4%; in the experiment on MDA-MB-435 melanoma, 111%; in the experiment with SW-620 colon, 99.3%; in the experiment with HCT-116 colon it was 113%; with HCC-2998 colon, 102%; with KM12 colon, 103%.
`Cn1ncc2cc3c(Nc4ccc(Cl)cc4)cccc3nc21`: the growth in the experiment on T-47D breast was 77.2%; in the experiment with BT-549 breast it was 97.4%; in the experiment on MDA-MB-435 melanoma it was 100%; with SW-620 colon it was 97.5%; with HCT-116 colon, 85.6%; with HCC-2998 colon it was 110%. Also, the growth in the experiment on KM12 colon is 90.8%.
Take `O=C1C(Cl)=C(Cl)C(Cl)(Cl)C(Cl)C1(Cl)Cl` (configuration not stated): the growth is 91.9% with T-47D breast; 96.4% with BT-549 breast; 111% in the experiment with MDA-MB-435 melanoma; 105% in the experiment on SW-620 colon; 102% with HCT-116 colon; 106% with HCC-2998 colon. For the same compound, in the experiment on KM12 colon, the growth is 109%.
Take `S=C1SCN(CCc2ccccc2)CN1CCc1ccccc1`: the growth in the experiment with T-47D breast is 70.8%; with BT-549 breast, 129%; with MDA-MB-435 melanoma it was 98.6%; with SW-620 colon, 89.4%; in the experiment on HCT-116 colon it was 102%; in the experiment on HCC-2998 colon, 101%. In the experiment with KM12 colon, the growth is 96.8%.
Take `O=Nc1ccc(Nc2ccccc2)cc1`: the growth was 63.2% with T-47D breast; 78.8% in the experiment on BT-549 breast; 83.6% in the experiment with MDA-MB-435 melanoma; 70.1% with SW-620 colon; 78.4% in the experiment on HCT-116 colon; 93.8% in the experiment with HCC-2998 colon. Further, the growth in the experiment with KM12 colon is 93.3%.
Take `CC[C@@]1(OC(=O)CN(C)C)C(=O)OCc2c1cc1n(c2=O)Cc2cc3c(N)cccc3nc2-1`: the growth was 13.3% in the experiment with T-47D breast; -11.8% (active) with BT-549 breast; -44.7% (active) with MDA-MB-435 melanoma; 3.83% (active) in the experiment on SW-620 colon; 0.716% (active) in the experiment with HCT-116 colon; -14.7% (active) in the experiment on HCC-2998 colon. The growth in the experiment with KM12 colon is 0.253% (active).
In the case of `ClCCn1c(CCl)nc2ccc(Cl)cc21`, the growth is -66.2% (active) in the experiment with BT-549 breast; -83% (active) with MDA-MB-435 melanoma; -54.6% (active) in the experiment on SW-620 colon; -28.9% (active) in the experiment on HCT-116 colon; -2.45% (active) in the experiment with HCC-2998 colon; -43% (active) with KM12 colon.
In the case of `O=C1c2ccccc2CCC1(Br)Br`, the growth in the experiment on T-47D breast is -23.8% (active); in the experiment with BT-549 breast it was -31.9% (active); in the experiment on MDA-MB-435 melanoma, 3.86% (active); with SW-620 colon, -45.5% (active); in the experiment with HCT-116 colon, -90% (active); in the experiment on HCC-2998 colon, 77.2%. In addition, the growth in the experiment on KM12 colon was 87.2%.
